# Where “and” joins values, the source holds several entries; their conditions need not be identical. Identical values can stand only once. Screen size: about 16,000 compounds; about 5,700 (36%) were called active. Not shown: some 24% with an inconclusive outcome. The list shows a part of the results. Values without a mark were called inactive. Calls follow the shape of the dose curve; as a rule, active = well fitted curve in the direction sought with a large enough effect; inconclusive = small, poorly fitted or top-dose-only effect, or effect the other way; inactive = no such curve, though single readings can be large or run the other way.
# Biological target: Cytochrome P450 1A2 (Homo sapiens) (UniProt P05177)
# Experiment: Cytochrome panel assay with activity outcomes
# Conditions: recombinant CYP, pro-luciferin dealkylation, luminescence, p450-cyp1a2; series mostly up to 57.1 µM
# % is scaled to controls: 0 for no effect and ±100 for the full control effect.
# Sequence of Cytochrome P450 1A2 (Homo sapiens) (P05177 whole entry, looked up): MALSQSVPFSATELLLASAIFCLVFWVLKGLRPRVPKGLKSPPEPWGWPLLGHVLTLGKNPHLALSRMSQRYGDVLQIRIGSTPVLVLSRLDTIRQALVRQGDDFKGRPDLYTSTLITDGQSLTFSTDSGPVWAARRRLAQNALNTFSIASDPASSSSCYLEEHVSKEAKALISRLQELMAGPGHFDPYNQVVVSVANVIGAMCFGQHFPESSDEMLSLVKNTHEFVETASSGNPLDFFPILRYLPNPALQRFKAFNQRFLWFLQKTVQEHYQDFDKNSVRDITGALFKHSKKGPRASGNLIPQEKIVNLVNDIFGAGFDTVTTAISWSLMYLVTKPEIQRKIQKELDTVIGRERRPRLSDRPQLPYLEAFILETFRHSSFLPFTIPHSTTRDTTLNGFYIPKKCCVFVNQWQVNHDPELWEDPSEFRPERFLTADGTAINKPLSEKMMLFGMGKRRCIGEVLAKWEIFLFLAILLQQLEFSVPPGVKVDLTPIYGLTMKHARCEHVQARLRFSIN
SMILES,AC50,"activity, negative = inhibition"
CCOc1ccc(CCNC(=O)C2CCN(S(=O)(=O)CC)CC2)cc1OCC,inactive,–
C[C@@H]1O[C@@H](n2cc(F)c(=O)[nH]c2=O)[C@H](O)[C@@H]1O,inactive,–
C[C@@H](C(=O)Nc1ccc2ccccc2c1)[C@H]1C[C@]1(C)[C@H](NC(=O)Oc1ccc(F)cc1)c1ccccc1,inactive,–
O=C(NCc1cc(F)cc2c1OCCO2)[C@H]1C[C@@H]1[C@H](NP(=O)(c1ccccc1)c1ccccc1)c1ccccc1,15.8 µM (active),–
C[C@@H]1[C@H]2CC[C@@H]3[C@@H]4CC=C5C[C@@H](N(C)C)CC[C@]5(C)[C@@H]4CC[C@@]32CN1C,inactive,–
[N-]=[N+]=Nc1ccc(C(=O)CSC[C@@H](NC(=O)CC[C@@H](N)C(=O)O)C(=O)NCC(=O)O)cc1,inactive,–
CCN(CC)CCOC(=O)C1(c2ccc([N+](=O)[O-])cc2)CCCC1,3.16 µM (active),–
CCSc1ncc(/C=N/Nc2ccc(F)cc2)n1C,2.82 µM (active),–
S=C(S)O[C@@H]1C[C@@H]2C[C@H]1[C@@H]1CCC[C@H]21,inactive,–
Cc1cccc(CNc2ncnc3ccc(-c4c(C)noc4C)cc23)c1,5.01 µM (active),–
C[C@H](C(=O)O)c1cccc(Oc2ccccc2)c1,inactive,–
COc1ccc(/C=N/NC(=O)c2cc(-c3ccc(C)cc3C)nc3ccccc23)cc1COC(C)=O,inactive,–
Cc1ccccc1N1CCN(S(=O)(=O)C[C@@]23CC[C@H](C[C@H]2NC(=O)[C@@H](N)CCS(C)(=O)=O)C3(C)C)CC1,inactive,–
CNc1ccnc(-c2ccccc2OC)n1,5.01 µM (active),–
CCn1c(C)nc2cc(C(=O)NNS(=O)(=O)c3ccccc3F)ccc21,25.1 µM (active),–
CCCCS(=O)(=O)NC1=NCN(Cc2ccco2)CN1,inactive,–
CC(=O)N(C[C@@H](O)CO)c1c(I)c(C(=O)NC[C@@H](O)CO)c(I)c(C(=O)NC[C@@H](O)CO)c1I,–,-4.01% [at 25.6 µM]
O=C1CCCC=C1[C@@H](O)CCOC(c1ccccc1)(c1ccccc1)c1ccccc1,–,-6.79% [at 11.4 µM]
N=c1sc2ccccc2n1CCS (tested in a mixture with another compound),1 µM (active),–
O=C(NC1(C(F)(F)F)NC(=O)N(Cc2cccnc2)C1=O)c1ccccc1 (stereo unspecified),6.31 µM (active),–
Cc1oc(-c2ccccc2Cl)nc1CSCC(=O)NC1CC1,15.8 µM (active),–
O=C1C[C@@H](O)[C@@H](O)[C@H]2[C@@H]3C(=O)N(C4CCCCC4)C(=O)[C@@H]3CC[C@H]12,–,4% [at 11.4 µM] and -9.85% [at 11.4 µM] and 5.4% [at 11.4 µM]
CS(=O)(=O)Nc1cccc(-c2ccc3ncnc(NCc4cccs4)c3c2)c1,0.0794 µM (active),–

SMILES,AC50,"activity, negative = inhibition"
O=c1n(CCCN2CCN(c3cccc(Cl)c3)CC2)nc2ccccn12,inactive,–
Cc1ccc(OCC(=O)Nc2ccc(Cl)cc2)c(-n2nc3ccccc3n2)c1,3.55 µM (active),–
CN1CCN(CCCNC(=O)c2ccc(CSCc3cccc(Cl)c3)o2)CC1,inactive,–
O=C(c1ccncc1)N1CCC2(CCCN(Cc3ccccc3)C2)CC1,inactive,–
CCCCCCCCCCCCCCCCCC(=O)O[C@H](CC(=O)O)C[N+](C)(C)C,inactive,–
CCCCn1c(SCC(N)=O)nc2ccc(N3CCOCC3)cc2c1=O,4.47 µM (active),–
CCCC[S@@](=N)(=O)CC[C@@H](N)C(=O)O,inactive,–
CNC(=O)C(=O)NCCc1ccc(Cl)cc1,7.08 µM (active),–
CCOC(=O)N1CCC(NC(=O)CS(=O)(=O)Cc2nc(-c3cccc(OC)c3)oc2C)CC1,inactive,–
Cc1ccc(C)n1N1C(=O)/C(=C\c2ccc(Cl)cc2)SC1=S,1.58 µM (active),–
CCn1c(-c2nonc2NC(=O)c2ccccc2)nc2ccccc21,0.891 µM (active),–
COc1cc(/C=C/C(=O)N2CCN(CC(O)COc3ccccc3)CC2)cc(OC)c1OC (stereo unspecified),inactive,–
Cc1ccc(NC(=O)CC2CS(=O)(=O)CC2CC(=O)Nc2ccc(C)c(C)c2)cc1C (stereo unspecified),inactive,–
O=c1[nH]ncn2cccc12,inactive,–
COc1cccc(=O)c2c(C)n(-c3cc(C)cc(C)c3)c(C)c12,10 µM (active),–
CCN(CC)CCOC(=O)[C@@H](c1ccccc1)C1CCCCC1,1.26 µM (active),–
CCOC(=O)c1ccc(NC(=O)C2(c3ccc(OC)cc3)CCOCC2)cc1,inactive,–
NCc1ccc(S(N)(=O)=O)cc1,–,-4.42% [at 25.6 µM]
Cc1nc(SCc2cccc(Oc3ccccc3)c2)n[nH]1,17.8 µM (active),–
COc1cccc(-c2cc(NCc3cccs3)ncn2)c1,1.26 µM (active),–
Cc1cccc(C)c1NC(=O)CSc1nc(C)c(CC(=O)c2ccc(Br)cc2)c(C)c1C#N,inactive,–
NC(=O)C1=CN([C@@H]2O[C@@H](COP(=O)(O)OP(=O)(O)OC[C@@H]3O[C@H](n4cnc5c(N)ncnc54)[C@@H](OP(=O)(O)O)[C@@H]3O)[C@H](O)[C@@H]2O)C=CC1,inactive,–
Cc1ccc(S(=O)(=O)/N=C(/Nc2c(C)n(C)n(-c3ccccc3)c2=O)c2ccc(Cl)cc2)cc1,inactive,–

SMILES,AC50,"activity, negative = inhibition"
N#CCCn1c(=O)c(-c2cc(F)cc(F)c2)nc2cnc(OCc3ccccc3)nc21,6.31 µM (active),–
CC(C)(C)c1cc(/C=C(\C#N)C(N)=S)cc(C(C)(C)C)c1O,12.6 µM (active),–
CCOC(=O)c1c(NC(=O)Nc2ccccc2)sc(C)c1C,3.55 µM (active),–
C[C@@H](/C=C\c1cccc(Oc2ccc(F)cc2)c1)N(O)C(N)=O,0.158 µM (active),–
CC12CCC(C(=O)O)(C/C1=N\O)C2(C)C (stereo unspecified),inactive,–
c1ccc(Nc2ncncc2-c2ccoc2)cc1,1 µM (active),–
COCCn1c(=O)c(-c2ccccc2)nc2cnc(Oc3ccc(OC)cc3)nc21,1.26 µM (active),–
O=C(/C=C/c1ccc2ccccc2c1)c1ccoc1,2.24 µM (active),–
CCSc1nc2c(c(=O)[nH]1)C(c1ccncc1)C(C(=O)OC(C)C)=C(C)N2 (stereo unspecified),15.8 µM (active),–
CC(=O)c1cccc(NC=C2C(=O)OC3(CCCCC3)OC2=O)c1,3.55 µM (active),–
CCOC(=O)Nc1ccc(S(=O)(=O)NCc2ccccc2)cc1,inactive,–
CC(C)CO/N=C1/C[C@@H](O)[C@@H](O)[C@@H]2[C@@H]3C(=O)N([C@@H](C)c4ccccc4)C(=O)[C@H]3CC[C@H]12,–,4.53% [at 11.4 µM]
COc1ccc(-n2c(=O)c(-c3cn(C)c4ccccc34)nc3cnc(N4CCNCC4)nc32)cc1,15.8 µM (active),–
Cc1nn(Cc2ccc(Cl)cc2)c(C)c1NC(=O)Cn1nc([N+](=O)[O-])c(Cl)c1C,inactive,–
C=CCN1CCc2cc(O)c(O)cc2[C@H](c2ccccc2)C1,inactive,–
COc1ccccc1CCn1c(=O)c(-c2ccc(Cl)cc2)nc2cncnc21,0.631 µM (active),–
Cn1c(=O)c2c(nc(N3CCN(c4ccccn4)CC3)n2Cc2ccc(Cl)cc2Cl)n(C)c1=O,inactive,–
CSc1ccc(CNc2ccccc2)cc1,25.1 µM (active),–
CCOC(=O)Cc1csc(NC(=O)c2sc3nc4ccc(CC)cc4cc3c2N)n1,inactive,–
N[C@@H](Cc1ccc(O)c(O)c1)C(=O)O,inactive,–
CN1CCN(c2ncc3nc(-c4cc(F)cc(F)c4)c(=O)n(C4CC4)c3n2)CC1,15.8 µM (active),–
O=c1[nH][nH]c(C(F)(F)F)c1C=Nc1ccccc1Cl,14.1 µM (active),–
CN1CCCN([C@@H](c2ccccc2)c2ccc(Cl)cc2)CC1,inactive,–

SMILES,AC50,"activity, negative = inhibition"
CN(C)C(=O)c1ccc(-c2nccc(Nc3ccc(F)cc3)n2)cc1,6.31 µM (active),–
O=C(Nc1ccccc1)N1CCC2(CC1)CCN(C(=O)c1csnn1)CC2,inactive,–
CCOc1ccc(C(F)(F)F)cc1NC(C)=O,0.1 µM (active),–
CN1CCN(C(c2ccccc2)c2ccccc2)CC1,–,-3.57% [at 25.6 µM]
NC(N)=NN=Cc1c(Cl)cccc1Cl,7.94 µM (active) and 3.98 µM (active),–
COC(=O)Cn1c(=N)n(CCN2CCCCC2)c2ccccc21,inactive,–
C[C@H]1CN(S(=O)(=O)c2cccc3cnccc23)CCN1,inactive,–
N#C/C(=C\c1cc([N+](=O)[O-])c(N2CCCCC2)cc1N1CCCCC1)c1nn(-c2ccccc2)c(N)c1C#N,inactive,–
Cc1ccc(C(C(=O)NC2CCCCC2)N(CC2CCCO2)C(=O)CNC(=O)c2cccs2)cc1 (stereo unspecified),inactive,–
C#CCN(C)Cc1ccccc1,inactive,–
O=C(Nc1cccc(F)c1)N1CC[C@@]2(CCCN(C(=O)c3cnccn3)C2)C1,inactive,–
Cc1cccc(C)c1NC(=O)C[N+](C)(C)C,inactive,–
CCOC(=O)c1c(C)[nH]c2ccc3c(c12)CN1CCc2cc(OC)ccc2[C@@H]1O3,0.158 µM (active),–
O=C(CSc1nnc(CNc2ccc(F)cc2)o1)OC1CCCCC1,25.1 µM (active),–
O=C(CSc1nnc(-c2ccc(Cl)cc2Cl)n1C1CCCCC1)NC1CCS(=O)(=O)C1 (stereo unspecified),inactive,–
NS(=O)(=O)c1ccc(N=Nc2ccc(O)c(C(=O)O)c2)cc1,–,-20.9% [at 11.4 µM]
CCOC(=O)C1C(=O)NC(C)C1c1ccccc1 (stereo unspecified),12.6 µM (active),–
COC(=O)c1ccc(C23CC2(C(NP(=O)(c2ccccc2)c2ccccc2)c2ccccc2)C3)cc1 (stereo unspecified),15.8 µM (active),–
Cn1cccc1C(=O)N1CCC2(CCCN(Cc3ccccc3)C2)CC1,inactive,–
COc1ccc(NC(=O)c2ccc(C)cc2Cl)c([N+](=O)[O-])c1,2 µM (active),–
O=c1cnc2cnc(Oc3cccc(Cl)c3)nc2n1C1CC1,2.51 µM (active),–
C[C@H](Nc1ncnc2sc3c(c12)CCC3)C(=O)O,inactive,–

# Source: PubChem BioAssay AID1851 (National Center for Advancing Translational Sciences (NCATS), 2009)
